Experimental data reported in PubChem BioAssay AID504339 (National Center for Advancing Translational Sciences (NCATS), 2011).
The campaign covered roughly 390,000 compounds. About 17,000 (4.4%) were called active. A call without a number means that no potency is given here. Another 8% or so got no clear call; they are omitted. This excerpt belongs to a sample that is enriched for actives. Unmarked numbers belong to inactive results. Calls come from the whole dose curve; as a rule, active = well fitted inhibition curve with a large enough effect; inconclusive = small, poorly fitted or top-dose-only effect; inactive = no such curve, though single readings can be large or run the other way.

molecular target: Lysine-specific demethylase 4A (Homo sapiens) (UniProt O75164); assay: qHTS Assay for Inhibitors of JMJD2A-Tudor Domain; details: AlphaScreen JMJD2A-Tudor / H3K4me3 peptide binding; series mostly up to 114 µM; note: nearly all actives have a fitted effect of over 50% in size
Sequence (O75164 whole entry, looked up, the tested form may be a part): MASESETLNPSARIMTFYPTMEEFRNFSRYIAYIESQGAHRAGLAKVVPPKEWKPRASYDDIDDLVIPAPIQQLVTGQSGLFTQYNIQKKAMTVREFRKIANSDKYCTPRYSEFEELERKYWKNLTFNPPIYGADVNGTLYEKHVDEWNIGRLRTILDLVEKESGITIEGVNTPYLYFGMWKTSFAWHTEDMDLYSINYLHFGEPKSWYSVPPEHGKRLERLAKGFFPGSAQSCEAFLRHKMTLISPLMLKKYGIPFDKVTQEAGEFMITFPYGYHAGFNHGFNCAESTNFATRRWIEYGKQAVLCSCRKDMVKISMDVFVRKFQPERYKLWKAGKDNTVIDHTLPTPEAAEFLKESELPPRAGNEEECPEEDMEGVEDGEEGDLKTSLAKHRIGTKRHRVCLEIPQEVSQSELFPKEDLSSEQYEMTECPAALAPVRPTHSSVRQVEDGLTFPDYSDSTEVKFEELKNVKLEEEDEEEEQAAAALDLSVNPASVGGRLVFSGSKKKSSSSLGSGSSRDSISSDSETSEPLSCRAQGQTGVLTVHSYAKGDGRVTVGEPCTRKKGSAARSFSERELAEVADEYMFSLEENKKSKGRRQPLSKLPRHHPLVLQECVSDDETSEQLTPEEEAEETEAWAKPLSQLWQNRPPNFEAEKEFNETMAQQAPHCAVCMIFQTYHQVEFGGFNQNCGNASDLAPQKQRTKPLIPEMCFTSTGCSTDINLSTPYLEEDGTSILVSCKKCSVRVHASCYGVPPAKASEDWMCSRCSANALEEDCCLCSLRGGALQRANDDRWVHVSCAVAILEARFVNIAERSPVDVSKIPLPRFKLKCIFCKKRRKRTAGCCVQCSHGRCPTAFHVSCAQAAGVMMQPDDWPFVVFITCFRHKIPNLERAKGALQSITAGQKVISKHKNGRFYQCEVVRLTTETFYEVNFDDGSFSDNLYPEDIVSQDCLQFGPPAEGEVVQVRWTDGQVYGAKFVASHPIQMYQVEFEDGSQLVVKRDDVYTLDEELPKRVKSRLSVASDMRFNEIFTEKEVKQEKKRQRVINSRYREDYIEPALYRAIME
From the text: JMJD2A is a jumonji-domain-containing lysine demethylase that uses Fe(II) together with 2-OG to effect oxidative demethylation of histones. Methylation is one of many […] modification that affect epigenetic transcription. […] It is proposed that the functions of JmjD2A binding to the histones, is to maintain marks after they are installed and to spread the modifications by […], establishing a self-propagating cycle for rapid methylation over a large area of chromatin. […] Thus, small molecule targeting of the JMJD2A-tudor domain interaction with its target methylhistone mark is expected to enable sophisticated experiments probing the fine regulatory pathways leading to selective demethylation of a given methyllysine locus based on the methylation state of adjacent histone marks. A quantitative high throughput AlphaScreen has been developed to identify small molecule inhibitors based on a protocol published by NCGC and SGC [4].
Although AlphaScreen has significant advantages with its utility in a variety of epigenetic target assays, the primary screening data provided in this deposition should be used with caution due to the prevalence of screening artifacts. The top compound concentration tested was high (>100uM) in this assay, which increases number of actives and potential artifacts. An AlphaScreen counterscreen is highly recommended to be run against any putative actives to eliminate non-specific artifacts. Alternatively, one can use other AlphaScreen assays in PubChem to filter out promiscuous hits.
[1] Lee, J. et al. Distinct binding modes specify the recognition of methylated histone H3K4 and H4K20 by JMJD2A-tudor. Nat Struct Mol Biol. 15(1); 109-11. 2008. PMID: 18084306
[2] Yasgar, et al. Compound Management for Quantitative High-Throughput Screening. JALA. 2008 Apr;13(2):79-89. PMID: 18496600
[3] Inglese, et al. Quantitative high-throughput screening: a titration-based approach that efficiently identifies biological activities in large chemical libraries. Proc Natl Acad Sci. 1;103(31):11473-8. 2006. PMID: 16864780
[4] Quinn et al. A homogeneous method for investigation of methyl-dependent protein-protein interactions in epigenetics. Nucleic Acids Res., 38(2):e11. 2010. PMID: […]
[5] Baell,Holloway. New substructure filters for removal of pan assay interference compounds (PAINS) from screening libraries and for their exclusion in bioassays. J Med Chem. 53(7):2719-40. 2010. PMID: 20131845
NIH Molecular Libraries Probe Production Network [MLPCN]
NIH Chemical Genomics Center [NCGC]
Structural Genomics Consortium (SGC)
To each well of a 1,536w plate, 2ul of JMJD2A-Tudor (final 100nM) and 1ul biotinylated histone peptide methylated at Lys4 [b-H3(1-18)K4me3] (final 50nM) were added in 1x PBS buffer, pH 7.4, containing 0.01% Tween-20, using a nanoliter dispenser. Formation of a protein-peptide complex proceeded at room temperature for 30 min. A Kalypsys pin-tool transferred 23nl of library compound solution in DMSO to each well. Following a 30 min incubation of the protein-peptide complex with compounds at room temperature, a mixture of 40 µg/mL each streptavidin-coated donor and nickel chelate acceptor AlphaScreen beads (final 10 µg/mL) was added in a 1ul dispense for a final volume of 4ul, followed by a brief centrifugation (1000 rpm, 1 min). Plates were incubated protected from the light for 20 min at room temperature. Microplates were then read on an EnVision multilabel plate reader using the 1,536 plate HTS AlphaScreen aperture (excitation time 80 ms, measurement time 240 ms).
Potency is the fitted concentration of half-maximal effect.

SMILES	Potency	activity change, negative = inhibition
CCOP(=S)(OCC)SCOC(=O)NCC(=O)OC	inactive	
CN(C)c1ccc(/C=C2\CC3C4CC=C5CC(O)CCC5(C)C4CCC3(C)C2=O)cc1 (stereo not drawn)	inactive	
O=C(COC(=O)c1ccccc1)Nc1ccccc1Sc1ccccc1	inactive	
COc1ccc(N=Cc2c(O)n(C)c(=O)[nH]c2=O)cc1	inactive	
O=C(COC(=O)c1ccccc1)Nc1ccc(Cl)cc1C(=O)c1ccccc1	inactive	
CC(C)N(CC#CCC1(O)c2ccccc2-c2ccccc21)C(C)C	inactive	
O=C1NC(=O)N(c2ccc(F)cc2)C(=O)/C1=C/c1ccc2c(c1)CCCN2Cc1ccccc1	inactive	
COP(=O)(OC)C(NC(=O)c1ccc(C)cc1)C(Cl)(Cl)Cl (stereo not drawn)	inactive	
CCC(=O)OC(Cc1ccccc1)(c1ccccc1)C(C)CN(C)C (stereo not drawn)	inactive	
C[C@@]1([C@@H](NP(=O)(c2ccccc2)c2ccccc2)c2ccccc2)C[C@H]1CCO	inactive	
O=C1C2(Cl)C3(Cl)C4(Cl)C(Cl)(Cl)C5(Cl)C3(Cl)C1(Cl)C5(Cl)C24Cl (stereo not drawn)	inactive	
O=C(Cc1ccc(Cl)cc1)NCCN1CCN(C(=O)Cc2ccc(Cl)cc2)CC1	inactive	
CC[N+](CC)(CC)CCCCCCCCCC[N+](CC)(CC)CC	inactive	
CC1([N+](=O)[O-])COP(=O)(Nc2ccc(F)cc2)OC1 (stereo not drawn)	inactive	
CN(C)C(=O)Oc1cc(OC(=O)N(C)C)cc(C(O)CNC(C)(C)C)c1 (stereo not drawn)	inactive	
COC(=O)C1=C(c2ccc(F)cc2F)C[C@@H]2CC[C@H]1N2C(=O)NC1CC1	inactive	
Cn1c(O)c(C=NCCN2CCNCC2)c(=O)n(C)c1=O	inactive	
COc1ccc(-n2c(O)c(C(C)=Nc3ccc4c(c3)CCC4)c(=O)[nH]c2=O)cc1	inactive	
Cc1ccccc1NC(=O)COC(=O)c1cc(C)n(C2CC2)c1C	inactive	
COC(=O)N(c1ccc(OC)cc1)P1(=S)OCCC(C)O1 (stereo not drawn)	79.4 µM (active)	
COc1ccc(CNCCc2ccc3c(c2)OCO3)c(OC)c1OC	89.1 µM (active)	
C[C@]12CC[C@H](O)CC1=C([N+](=O)[O-])CC1C2CC[C@@]2(C)C1CC[C@@H]2O (stereo partly drawn)	inactive	
CC/C(=N\NC(=O)c1ccccc1O)c1c(O)n(Cc2ccccc2)c(=O)[nH]c1=O		-0.735% [at 11.4 µM]
COc1ccc(Br)cc1CNCCc1cccc(Cl)c1	22.4 µM (active)	
C[C@]12CCC3C(CC[C@H]4[C@H](O)[C@H](O)CC[C@]34C)C1CCC2=O (stereo partly drawn)	inactive	
CCN(CC)C(=O)c1ccc(NC(=O)c2cc(-n3cnnc3)ccc2Cl)cc1	inactive	
CCN1C(=O)NC(=O)C2(CCCC2)C1=O	inactive	

SMILES	Potency	activity change, negative = inhibition
COC1=CC=C2[C@H]3Cc4ccc(OC)c5c4[C@@]2(CCN3C)C1O5 (stereo partly drawn)	inactive	
CCC1(CC(C)c2ccccc2)C(=O)NC(=O)NC1=O (stereo not drawn)	inactive	
c1ccc(CCNC2CCCCCC2)cc1	70.8 µM (active)	
C=Cn1ccnc1P(=S)(c1cc(N(CC)CC)ns1)c1nccn1C=C	inactive	
CC1C(=O)OC2CCN3CC=C(COC(=O)C(C)(O)C1(C)O)C23 (stereo not drawn)	inactive	
CCC/C(=N\O)c1c[nH]c2ccccc12	inactive	
COCCNC(=O)CN1C2CCC1CC(O)(c1cccnc1)C2 (stereo not drawn)	inactive	
c1cncc(CNCCc2c[nH]c3ccccc23)c1	inactive	
CCCC[N+]1(C)C2CC(OC(=O)C(CO)c3ccccc3)CC1C1OC12 (stereo not drawn)	inactive	
CCC(=NCCc1ccccc1)c1c(O)n(C2CCCCC2)c(=O)[nH]c1=O	inactive	
COC(=O)C1=C(c2c(C)noc2C)C[C@@H]2CC[C@H]1N2C(=O)NCc1ccc2c(c1)OCO2	inactive	
O=C1NC(=O)C(CCOc2ccccc2)(CCc2ccccc2)C(=O)N1	inactive	
Fc1ccc(N2CCN(Cc3ccc4c(c3)OCO4)CC2)cc1	3.55 µM (active)	
CSc1ccc(C(=O)C2CCCN(Cc3ccn[nH]3)C2)cc1 (stereo not drawn)	inactive	
CCC(C)(O)C(=O)OC1C(=O)OC2CC3C(C)=CC(=O)C(O)C3(C)C3C4(O)OCC23C1C(C)C4O (stereo not drawn)	inactive	
Oc1ccc2c3c1OC1[C@H](O)CC[C@@]4(O)[C@@H](C2)N(CC2CC2)CC[C@]314 (stereo partly drawn)	inactive	
Cc1cc(/C=C2/C(=O)NC(=O)N(Cc3ccco3)C2=O)c(C)n1-c1ccc(C(=O)O)cc1	inactive	
O=c1[nH]c(=S)n(C2CC2)c(O)c1/C=N/N1CCOCC1	inactive	
Cc1ccc(Cn2nnnc2CN2CCC(n3nnc4ccccc43)CC2)cc1	50.1 µM (active)	
COc1cccc(N2C(=O)NC(=O)/C(=C\c3cn(C)c4ccccc34)C2=O)c1	inactive	
c1cc2c(cc1CCNC1CCCCCC1)OCO2	3.16 µM (active)	
O=C1NC(=O)N(Cc2ccco2)C(=O)/C1=C\c1cccn1CCOc1ccccc1	inactive	
Cc1cc(=O)oc2c(C)c(OCC(=O)N3CCN(Cc4ccc5c(c4)OCO5)CC3)ccc12	inactive	
O=C(N/N=C/c1c(O)n(C2CC2)c(=S)[nH]c1=O)c1ccccc1	56.2 µM (active)	
Cc1cccc(-n2c(O)c(/C=N/N3CCOCC3)c(=O)[nH]c2=S)c1	inactive	
CN(C)C(=O)NC(O)C(Cl)(Cl)Cl (stereo not drawn)	inactive	
